The results in this text go back to PubChem BioAssay AID602329 (Broad Institute, 2012).

Among all 360,000 compounds or so, about 510 (0.14%) were called active. Only a selection was taken, and actives are over-represented in it overall. A number with no mark means an inactive call.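 Rule for the calls: active = mean normalized replicate activity at least 40 and at least half of replicates scoring 40 or more; inconclusive = only one of the two criteria met; inactive = mean below 40 and under half of replicates reaching 40.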

The target of this assay is DNA repair and recombination protein RAD54-like (Homo sapiens) (UniProt Q92698). Put plainly: inhibitors of human RAD54 branch migration, primary screen, biochemical, fluorescence, single point (AID 602329).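 Note: 0% = median of neutral control wells and 100% = median of positive control wells; inhibitors cause a drop in the FAM fluorescence signal.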 As to conditions: RAD54 Holliday junction branch migration, FAM/BHQ fluorescence; at 10.4 µM; stronger effect = higher value.
Sequence of DNA repair and recombination protein RAD54-like (Homo sapiens) (Q92698 whole entry, looked up): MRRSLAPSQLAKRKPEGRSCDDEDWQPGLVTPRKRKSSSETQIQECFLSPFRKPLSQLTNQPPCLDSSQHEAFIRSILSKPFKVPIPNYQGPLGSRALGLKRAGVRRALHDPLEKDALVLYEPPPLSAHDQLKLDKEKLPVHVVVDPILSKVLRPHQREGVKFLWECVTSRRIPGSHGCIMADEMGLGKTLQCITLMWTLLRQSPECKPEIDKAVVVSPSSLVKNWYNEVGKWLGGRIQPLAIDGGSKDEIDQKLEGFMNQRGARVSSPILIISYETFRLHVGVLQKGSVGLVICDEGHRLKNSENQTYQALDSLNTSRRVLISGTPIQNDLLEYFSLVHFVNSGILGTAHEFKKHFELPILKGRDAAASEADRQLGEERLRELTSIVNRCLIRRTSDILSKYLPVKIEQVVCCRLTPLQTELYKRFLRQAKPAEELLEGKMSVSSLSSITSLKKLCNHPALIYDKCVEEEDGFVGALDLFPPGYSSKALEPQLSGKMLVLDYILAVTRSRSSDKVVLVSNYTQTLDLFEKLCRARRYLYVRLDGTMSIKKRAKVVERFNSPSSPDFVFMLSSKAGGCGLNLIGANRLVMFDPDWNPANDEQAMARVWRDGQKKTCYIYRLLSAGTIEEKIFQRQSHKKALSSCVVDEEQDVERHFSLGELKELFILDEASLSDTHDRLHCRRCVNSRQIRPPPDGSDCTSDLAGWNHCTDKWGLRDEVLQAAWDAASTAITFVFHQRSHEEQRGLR
Regarding `O=C(C[C@H]1CC[C@H]2[C@@H](COC[C@H](O)CN2C(=O)c2ccncc2)O1)NCc1cc(F)cc(F)c1`, the inhibition (as a rule, the change of the read-out against control, counted positive when it falls) was 1.6%.

As to `CNC[C@H]1Oc2cc(C#Cc3ccccc3)ccc2S(=O)(=O)N([C@@H](C)CO)C[C@@H]1C`, the inhibition is 1.19%.

In the case of `CCCNC(=O)N(C)C[C@@H]1Oc2ncc(-c3cccc(C#N)c3)cc2C(=O)N([C@@H](C)CO)C[C@H]1C`, the inhibition is 7.71%.

Consider `CN1CCN(C(=O)C[C@H]2C[C@H]3c4cc(NC(=O)C5CCC5)ccc4O[C@H]3[C@H](CO)O2)CC1`, for which the inhibition was 6.76%.

`CC(C)NC(=O)Nc1ccc2c(c1)C(=O)N([C@@H](C)CO)C[C@@H](C)[C@H](CN(C)Cc1ccc(-c3ccccc3)cc1)O2`: the inhibition is 20.7%.

`Cc1cccn2c(=O)c3cc(C#N)c(=NC(=O)c4cccnc4)n(CC4CCCO4)c3nc12` (configuration not stated): the inhibition was -4.7%.

Consider `CO[C@H]1CN(C)C(=O)c2ccc(NC(=O)c3cc(C)on3)cc2OC[C@H](C)N(C)C[C@H]1C`, for which the inhibition was -1.45%.

Take `Cc1ccc(-n2c(=O)c(C#N)cc3c(=O)n4ccccc4nc32)cc1C`: the inhibition was -1.05%.

Regarding `COc1ccc(S(=O)(=O)N(C)C[C@@H]2OCCCC[C@@H](C)Oc3ccc(NC(=O)CCCN(C)C)cc3C(=O)N([C@@H](C)CO)C[C@@H]2C)cc1`, the inhibition is -3.63%.

Turning to `C[C@@H]1CN([C@@H](C)CO)C(=O)c2cc(NC(=O)Nc3ccc(C(F)(F)F)cc3)ccc2O[C@@H](C)CCCCO[C@H]1CN(C)C(=O)CCCN(C)C`, the inhibition is 25%.

For `CCN(CC)CCn1c2ccc(Cl)cc2c2nc(C)sc21`, the inhibition is 63.6% (active).

As to `COCC(=O)Nc1ccc2c(c1)C(=O)N(C)C[C@@H](OC)[C@H](C)CN(C(=O)CC1CC1)[C@H](C)CO2`, the inhibition was 3.23%.

Take `COc1cccc(C(=O)Nc2ccc3c(c2)C(=O)N(C)[C@@H]2CC[C@@H](CC(=O)NCCCN4CCOCC4)O[C@@H]2CO3)c1`: the inhibition was 8.84%.

As for `Cc1ccc(S(=O)(=O)Nc2ccc3c(c2)C(=O)N([C@@H](C)CO)C[C@H](C)[C@@H](CN(C)C(=O)Nc2ccc(F)cc2)OCCCC[C@H](C)O3)cc1`, the inhibition is 8.58%.

As for `CCC(=O)N1C[C@@H](C)[C@H](OC)CN(C)C(=O)c2ccc(NC(=O)c3cc(C)on3)cc2OC[C@H]1C`, the inhibition is -6.97%.

Consider `COc1ccccc1NC(=O)N1[C@H](C#N)[C@H](c2ccccc2)[C@H]1CO`, for which the inhibition is 10.5%.

For `C[C@@H]1CN([C@H](C)CO)C(=O)c2cccc(NC(=O)Nc3ccc4c(c3)OCO4)c2O[C@@H]1CN(C)Cc1ccccc1`, the inhibition is -7.8%.

On to `O=C([C@H]1[C@H](CO)[C@H]2Cn3c(ccc(C4=CCCCC4)c3=O)[C@@H]1N2)N1CCCCC1`, for which the inhibition was -7.2%.

On to `CCC(=O)N1C[C@H](C)[C@H](OC)CN(C)C(=O)c2ccc(NC(=O)Nc3ccccc3)cc2OC[C@H]1C`, for which the inhibition was -3.3%.

Take `CN1CCN(Cc2c(O)ccc3c2oc(=O)c2ccccc23)CC1`: the inhibition was 61.1% (active).

As to `O=C(COC(=O)CCCN1C(=O)c2cccc3cccc(c23)C1=O)NC1CCS(=O)(=O)C1` (configuration not stated), the inhibition was -5.27%.

Take `O=C(NC1Cc2ccccc2C1)[C@@H]1[C@@H](CO)[C@@H]2Cn3c(ccc(C4=CCCC4)c3=O)[C@H]1N2CC1CC1`: the inhibition was 2.91%.

For `CCC(=O)Nc1ccc2c(c1)C(=O)N(C)C[C@H](OC)[C@@H](C)CN(Cc1cccnc1)[C@H](C)CO2`, the inhibition is -1.44%.

Regarding `N#Cc1ccccc1S(=O)(=O)N1CCN(Cc2c(O)ccc3ccccc23)CC1`, the inhibition is 1.29%.

`COc1ccc(S(=O)(=O)Nc2cccc3c2O[C@@H](CN(C)S(=O)(=O)c2c(C)noc2C)[C@@H](C)CN([C@H](C)CO)C3=O)cc1`: the inhibition is 4.47%.

For the compound `CCCNC(=O)[C@H]1[C@H](CO)[C@H]2Cn3c(cccc3=O)[C@H]2N1Cc1ccccc1Cl`, the inhibition is -3.26%.

Regarding `Cc1noc(C)c1NC(=O)N(C)C[C@H]1Oc2ccc(NS(=O)(=O)c3ccc(Cl)cc3)cc2CC(=O)N([C@H](C)CO)C[C@@H]1C`, the inhibition is -4.2%.

For the compound `CO[C@H]1CC[C@H]2CCOc3c(C#N)cccc3C(=O)N(C)CC3(CCCCC3)CC(=O)N(C)C[C@@H]1O2`, the inhibition is -12.8%.

In the case of `O=C(NCCCN1CCOCC1)c1cnn2c(-c3ccccc3)cc(-c3ccccc3)nc12`, the inhibition was 58.3% (active).

Consider `C[C@H]1CN([C@@H](C)CO)C(=O)c2cc(NC(=O)C3CC3)ccc2O[C@@H]1CN(C)S(=O)(=O)c1cn(C)cn1`, for which the inhibition is -0.446%.

As to `CCC(=O)N1C[C@H](C)[C@H](OC)CN(C)C(=O)c2ccc(NC(=O)c3cnccn3)cc2OC[C@@H]1C`, the inhibition is -7.7%.

For `C[C@H]1CN([C@@H](C)CO)C(=O)c2cc(C#CCN(C)C)cnc2O[C@H]1CN(C)C(=O)Cc1ccccc1`, the inhibition was 3.35%.

As for `CC(C)NC(=O)N(C)C[C@@H]1Oc2ncc(-c3ccc(C(=O)N(C)C)cc3)cc2C(=O)N([C@H](C)CO)C[C@H]1C`, the inhibition was -0.445%.

As to `OC[C@@H]1[C@H](c2ccc(C3=CCCC3)cc2)[C@H]2CN(Cc3ccncc3)CCCCN12`, the inhibition is 1.55%.

For the compound `Cc1cc(Nc2cc(N3CCN(C)CC3)nc(Sc3ccc(NC(=O)C4CC4)cc3)n2)n[nH]1`, the inhibition was 17.6%.

`COc1ccc(C(=O)Nc2ccc3c(c2)OC[C@H](C)N(C(C)=O)C[C@@H](C)[C@H](OC)CN(C)C3=O)cc1`: the inhibition was -4.9%.

For the compound `COc1ccc(S(=O)(=O)Nc2ccc3c(c2)C(=O)N([C@@H](C)CO)C[C@@H](C)[C@@H](CN(C)S(C)(=O)=O)O3)cc1`, the inhibition was -4.67%.

Turning to `CCCCCCCCCCOC(=O)Cn1c(COc2ccc(C)cc2)[n+](C)c2ccccc21`, the inhibition was 50.3% (active).

Turning to `Cc1ccc(S(=O)(=O)N(C)C[C@H]2OCCCC[C@H](C)Oc3ccc(NS(=O)(=O)c4c(C)noc4C)cc3C(=O)N([C@H](C)CO)C[C@@H]2C)cc1`, the inhibition was 3.91%.

As for `COCC(=O)Nc1ccc2c(c1)[C@@H]1C[C@@H](CC(=O)N3CCN(C)CC3)O[C@H](CO)[C@@H]1O2`, the inhibition was 7.82%.

Consider `COc1ccc(NC(=O)Nc2ccc3c(c2)C(=O)N([C@H](C)CO)C[C@@H](C)[C@H](CN(C)Cc2ccccc2)O3)cc1`, for which the inhibition is 22.5%.

Consider `CC(OC(=O)c1ccc(S(=O)(=O)N2CCOCC2)cc1)c1ccccc1` (configuration not stated), for which the inhibition is 0.166%.

`COc1ccc(NC(=O)Nc2ccc3c(c2)CC(=O)N([C@@H](C)CO)C[C@@H](C)[C@@H](CN(C)Cc2ccc(Cl)c(Cl)c2)O3)cc1`: the inhibition is 12.1%.

Regarding `Cc1cc2oc3ccc(NCCC4CCCN4C)cc3c(=O)c2cc1C` (configuration not stated), the inhibition is 102% (active).

In the case of `CN1c2ccc(C#Cc3cccnc3)cc2[C@@H]2[C@@H](CCN2S(=O)(=O)c2ccccc2)[C@H]1CO`, the inhibition was -8.94%.

For the compound `CO[C@@H]1CN(C)C(=O)c2cc(NS(=O)(=O)CC(F)(F)F)ccc2OC[C@@H](C)N(Cc2ccccn2)C[C@H]1C`, the inhibition was -9.64%.

As to `Cc1cc(C(=O)Nc2cccc3c2O[C@@H](CN(C)C(=O)Nc2ccc4c(c2)OCO4)[C@H](C)CN([C@@H](C)CO)C3=O)n(C)n1`, the inhibition was 14.9%.

On to `C[C@H]1CN([C@@H](C)CO)C(=O)Cc2cc(NS(C)(=O)=O)ccc2O[C@@H]1CN(C)S(=O)(=O)c1ccc(Cl)cc1`, for which the inhibition is 4.72%.

`O=S(=O)(c1ccc(F)cc1)N1CC[C@@H]2[C@@H](CO)Nc3ccc(-c4ccccc4F)cc3[C@@H]21`: the inhibition is 7.93%.

For `COc1ccc(NC(=O)Nc2ccc3c(c2)C(=O)N([C@@H](C)CO)C[C@H](C)[C@@H](CN(C)Cc2ccc4c(c2)OCO4)O3)cc1`, the inhibition was 3.59%.

On to `C[C@@H]1CN([C@@H](C)CO)C(=O)c2cc(-c3ccc(C#N)cc3)cnc2O[C@H]1CN(C)C(=O)CN(C)C`, for which the inhibition is 5.52%.

Consider `CO[C@@H]1CN(C)C(=O)c2cc(NS(=O)(=O)c3ccc(Cl)cc3)ccc2OC[C@H](C)NC[C@@H]1C`, for which the inhibition is -8.54%.

As for `CO[C@@H]1CN(C)C(=O)c2cc(NC(=O)C3CCOCC3)ccc2OC[C@@H](C)NC[C@@H]1C`, the inhibition was 8.52%.

For `COc1ccc(CCn2c(=N)c(C(=O)NCC3CCCO3)cc3c(=O)n4cccc(C)c4nc32)cc1OC` (configuration not stated), the inhibition was 52.7% (active).

For the compound `Cc1noc(C)c1NC(=O)Nc1cccc2c1O[C@@H](CN(C)Cc1ccc(C(F)(F)F)cc1)[C@@H](C)CN([C@@H](C)CO)C2=O`, the inhibition is 3.12%.

Turning to `CC(C)NC(=O)Nc1ccc2c(c1)C(=O)N([C@@H](C)CO)C[C@@H](C)[C@H](CN(C)C(=O)NC1CCCCC1)O2`, the inhibition was -6.48%.

On to `CCN1CCN(CCNC(=O)c2ccc3c(c2)NC(=O)/C(=C\c2ccc(OC)c(OC)c2)S3)CC1`, for which the inhibition was 72.7% (active).

For the compound `C[C@H]1CN([C@@H](C)CO)S(=O)(=O)c2ccc(-c3cccnc3)cc2O[C@H]1CN(C)C(=O)C1CCCCC1`, the inhibition is 0.93%.

Consider `COc1cccc(NC(=O)C[C@@H]2CC[C@H]3[C@@H](COc4ccc(NC(=O)C5CCOCC5)cc4C(=O)N3C)O2)c1`, for which the inhibition is -1.97%.

As to `CC(C)C(=O)Nc1ccc2c(c1)C(=O)N(C)[C@H]1CC[C@H](CC(=O)NCc3ccc(F)cc3)O[C@H]1CO2`, the inhibition is 7.1%.

Regarding `CCn1c(=N)c(C(=O)NCCCOC)cc2c(=O)n3cccc(C)c3nc21`, the inhibition was 50.9% (active).

Take `COc1cccc(C#Cc2ccc([C@H]3[C@@H](CO)N(C(=O)c4ccccn4)[C@H]3C#N)cc2)c1`: the inhibition was -3.06%.

On to `CCN(CC)CCCNC(=O)c1cc2c(=O)[nH]c3ccc(C)cc3c2s1`, for which the inhibition is 51.5% (active).

Consider `CC(C)CC#Cc1cnc2c(c1)C(=O)N([C@@H](C)CO)C[C@@H](C)[C@@H](CN(C)S(=O)(=O)c1cccs1)O2`, for which the inhibition was 12.1%.

Consider `O=C(C[C@@H]1C[C@@H]2c3cc(NC(=O)Cc4ccncc4)ccc3O[C@@H]2[C@H](CO)O1)NCc1cccc(F)c1`, for which the inhibition is -0.719%.

With `O=C(N[C@H]1CC[C@@H](CCNS(=O)(=O)c2cccc(Cl)c2)O[C@@H]1CO)c1ccncc1`, the inhibition was -2.66%.

For the compound `C/C=C/c1cnc2c(c1)C(=O)N([C@@H](C)CO)C[C@H](C)[C@H](CN(C)C(=O)CN1CCOCC1)O2`, the inhibition was 2.37%.
